Laboratory results reported in the supplement of paper PMC7156485.
Several values for one entry are separate records, joined by “and”; a condition that tells them apart may be missing. Equal entries are not always repeated. ± gives the standard deviation of the averaged measurements.

Legend:
Conditions in all cases: concentration: 10 µM; 24 h
HCC1569 [1] = experiment: cell number relative to DMSO (% of DMSO); higher = more cells (less growth inhibition / toxicity)
Procedure, shortened: (§1)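 Cell number or H1.0 nuclear intensity appears as percent of the plate control, based on the median of replicates. Measurements came from HCC1569 and TDF cells exposed in triplicate to compounds at 10 µM for 24 h at 37 °C, then imaged in six fields per well at ×10. Positional effects were smoothed out of HCC1569 values.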

TDF [2] = experiment: as above
Procedure, shortened: as §1

TDF [3] = experiment: H1.0 immunofluorescence intensity relative to DMSO (% of DMSO); higher = stronger H1.0 induction, active = 120 or more
Procedure, shortened: as §1

HCC1569 [4] = experiment: H1.0 immunofluorescence intensity relative to DMSO (% of DMSO); higher = stronger H1.0 induction, active = 140 or more
Procedure, shortened: as §1
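Throughout, for H1.0 immunofluorescence intensity relative to DMSO: TDF is a line of transformed human dermal fibroblasts of mesenchymal origin.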
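Throughout, for cell number relative to DMSO: TDF denotes transformed human dermal fibroblasts of mesenchymal origin.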

Compound	cell number (HCC1569 [1])	cell number (TDF [2])	H1.0 immunofluorescence intensity (TDF [3])	H1.0 immunofluorescence intensity (HCC1569 [4])
COc1cc(C2Oc3cc(C4Oc5cc(O)cc(O)c5C(=O)C4O)ccc3OC2CO)ccc1O (stereo not given) [Silymarin]	102	93.6	95.5 (inactive)	88.3 (inactive)
CC1=NC(=NNc2ccc(C(=O)[O-])cc2)C(COP(=O)([O-])[O-])=C(C=O)C1=O.[Na+].[Na+].[Na+]	101	103	93.5 (inactive)	103 (inactive)
O=C1c2c(O)cc(O)cc2OC(c2ccc(O)c(O)c2)C1O (racemic)	108	109	87.5 (inactive)	103 (inactive)
COc1ccc(-c2cc(=O)c3c(OC)c(OC)c(OC)cc3o2)cc1OC [Sinensetine]	101	99.8	93.9 (inactive)	93.6 (inactive)
CN1CCC(=C2c3ccccc3CC(=O)c3sccc32)CC1.O=C(O)C=CC(=O)O [Ketotifen fumarate]	101	99.6	91.6 (inactive)	98.7 (inactive)
Cl.NC(CO)C(=O)NNCc1ccc(O)c(O)c1O (stereo not given) [Benserazide hydrochloride]	91.1	95.6	98.3 (inactive)	96.3 (inactive)
O=C(O)CCc1nc(-c2ccccc2)c(-c2ccccc2)o1 [Oxaprozin]	104	101	96.9 (inactive)	97.7 (inactive)
CC1CNCCN1S(=O)(=O)c1cccc2cnccc12.Cl.Cl (stereo not given)	101	105	88.4 (inactive)	83 (inactive)
Nc1[nH]nc2nc3ccccc3nc12	95	104	101 (inactive)	115 (inactive)
O=[N+]([O-])c1ccc(CSc2ncnc3c2ncn3C2OC(CO)C(O)C2O)cc1 (stereo not drawn) [S-(4-Nitrobenzyl)-6-thioinosine]	99	111	92.2 (inactive)	80.6 (inactive)
CC(=O)OCC1(O)CC23CCC4c5ccoc5C=CC4(C)C2CCC1C3 (stereo not given) [Kahweol Acetate]	103	95.3	105 (inactive)	98.9 (inactive)
CC(O)C(CO)NC(=O)C1CSSCC(NC(=O)C(N)Cc2ccccc2)C(=O)NC(Cc2ccccc2)C(=O)NC(Cc2c[nH]c3ccccc23)C(=O)NC(CCCCN)C(=O)NC(C(C)O)C(=O)N1 (stereo not given) [Octreotide]	106	98.5	103 (inactive)	98.9 (inactive)
CC(C)=CCCC(C)(O)C1CCC2(C)C1CCC1C3(C)CCC(=O)C(C)(C)C3CCC12C (stereo not given) [Dipterocarpol]	95.8	102	97.8 (inactive)	82.7 (inactive)
CNC(=C[N+](=O)[O-])NCCSCc1ccc(CN(C)C)o1.Cl [Ranitidine.HCl]	110	106	95.3 (inactive)	103 (inactive)
Cc1ccc(Nc2nccc(N(C)c3ccc4c(C)n(C)nc4c3)n2)cc1S(N)(=O)=O [Pazopanib]	74.3	100	94.6 (inactive)	156 (active)
CCCCS(=N)(=O)CCC(N)C(=O)O (stereo not given) [Buthionine sulfoximine]	95.9	116	89.1 (inactive)	92.6 (inactive)
COc1cc(NS(C)(=O)=O)ccc1Nc1c2ccccc2nc2ccccc12.Cl [Amsacrine hydrochloride]	67.8	32.3	152 (active)	113 (inactive)
O=c1cc(N2CCOCC2)nc2c3ccccc3ccn12	95.2	91.4	94.7 (inactive)	111 (inactive)
CCCCCCCCCCCC=CCCCCCCC(=O)O [8(Z)-Eicosenoic acid]	103	105	100 (inactive)	103 (inactive)
Cc1cc(C)c(S(=O)(=O)Nc2cccc(C(F)(F)F)c2)c(C)c1	99.3	90	105 (inactive)	104 (inactive)
CS(=O)(=O)O.NC(=NC(=O)c1nc(Cl)c(N)nc1N)Nc1ccccc1 [Phenamil methanesulfonate]	103	116	88.9 (inactive)	96.1 (inactive)
CC(C)NCC(O)COc1cccc2[nH]ccc12 (stereo not given) [Pindolol]	98 ± 3.1	94.3 ± 2.5	98.8 (inactive)	110 (inactive)
C[N+](C)(C)CCC(=O)c1cccc2ccccc12.[I-] [2-(alpha-Naphthoyl)ethyltrimethylammonium iodide]	92.7	81.5	101 (inactive)	91.6 (inactive)
C[C@H](C#Cc1ccc(Cc2ccc(F)cc2)s1)N(O)C(N)=O	98	92	100 (inactive)	99.7 (inactive)
NC(=S)NN=Cc1ncccc1N [3-amino-2-pyridinecarbaldehyde thiosemicarbazone]	77.2	41.7	113 (inactive)	99.1 (inactive)

Compound	cell number (HCC1569 [1])	cell number (TDF [2])	H1.0 immunofluorescence intensity (TDF [3])	H1.0 immunofluorescence intensity (HCC1569 [4])
CCCCCC(O)c1cccc(OCc2ccc3ccccc3n2)c1 (stereo not given)	103 and 102	107 and 102	104 (inactive) and 91.2 (inactive)	110 (inactive) and 101 (inactive)
O=C(NC1CCNCC1)c1[nH]ncc1NC(=O)c1c(Cl)cccc1Cl	53.5	31.9	131 (active)	117 (inactive)
O=C1c2ccccc2-n2c1nc1ccccc1c2=O [Tryptanthrin]	96.9	53.6	101 (inactive)	93.6 (inactive)
CC12CCC3c4ccc(O)cc4CCC3C1CCC2O (stereo not given) [Estradiol]	94.6	93.8	97.6 (inactive)	121 (inactive)
CCCCCC(O)C=CC1C(O)CC(O)C1CC=CCCCC(=O)O (stereo not given) [Prostaglandin F2a]	97.3	107	97.6 (inactive)	112 (inactive)
COCCCCCCCCCCCC(=O)O [12-Methoxydodecanoic acid]	101 ± 1.2	95.9 ± 11	95.5 (inactive)	98.5 (inactive)
COC(=O)C=Cc1cc(O)ccc1O [2,5-Dihydroxycinnamic acid methyl ester]	104	103	91.7 (inactive)	93.6 (inactive)
Fc1ccc(-c2nc3n(c2-c2ccncc2)CCS3)cc1	95.4	108	92.3 (inactive)	107 (inactive)
CC1C=CC=CC=CC=CC=CC=CC=CC(OC2OC(C)C(O)C(N)C2O)CC2OC(O)(CC(O)CC(O)C(O)CCC(O)CC(O)CC(=O)OC(C)C(C)C1O)CC(O)C2C(=O)O (stereo not given) [Amphotericin B]	97.4	89.9	105 (inactive)	83.9 (inactive)
O=C1CN2Cc3c(ccc(Cl)c3Cl)NC2=N1 [Anagrelide]	103	110	92.9 (inactive)	98.7 (inactive)
CN1CCN(C2=Nc3ccccc3Sc3ccc(Cl)cc32)CC1 [Clothiapine]	103	88.9	94 (inactive)	110 (inactive)
O=c1ccc2cc(O)c(O)cc2o1 [Esculetin]	101	94.7	99.6 (inactive)	101 (inactive)
Cc1nc(N)sc1-c1ccnc(Nc2ccc(N3CCOCC3)cc2)n1	62.2	42.5	105 (inactive)	99.1 (inactive)
Cc1ccc(S(=O)(=O)NC(=O)NN2CCCCCC2)cc1 [Tolazamide]	101.3 ± 0.45	111.1 ± 0.38	93.2 (inactive)	102 (inactive)
O=c1onc2cnc3ccccc3n12	101	97.5	103 (inactive)	106 (inactive)
O=c1cc(-c2ccc(O)c(O)c2)oc2cc(O)cc(O)c12 [Luteolin]	74.6 ± 15	62.6 ± 57	124 (active)	120 (inactive)
CCCCc1ncc(C=C(Cc2cccs2)C(=O)O)n1Cc1ccc(C(=O)O)cc1.CS(=O)(=O)O [Eprosartan mesylate]	97.1	91.7	96.4 (inactive)	97.4 (inactive)
CCn1cc(C(=O)O)c(=O)c2cc(F)c(N3CCNC(C)C3)c(F)c21.Cl (stereo not given) [Lomefloxacin hydrochloride]	101	102	92.2 (inactive)	92.9 (inactive)
CCCCCCC(C(C)O)n1cnc2c(N)ncnc21.Cl (stereo not drawn) [erythro-9-(2-Hydroxy-3-nonyl)adenine hydrochloride]	104	108	90.1 (inactive)	88.6 (inactive)
CN(C)CCCN1c2ccccc2CCc2ccccc21.Cl [Imipramine hydrochloride]	108	98.4	97.2 (inactive)	105 (inactive)
Cc1[nH]c2ccccc2c1CCNC(=O)c1ccccc1F [2-fluoro-N-[2-(2-methyl-1H-indol-3-yl)ethyl]benzamide]	100	106	110 (inactive)	93.6 (inactive)
Cn1c(=O)c2[nH]cnc2n(C)c1=O [Theophylline]	100	95.5	97 (inactive)	103 (inactive)
CCCCCCCCCCCCCCC[C@@H](O)[C@@H](N)CO [(2S,3R)-2-amino-1,3-octadecanediol]	97.2	39.4	120 (active)	96.2 (inactive)
Cl.O.O=C(O)CN(CCN(CC(=O)O)Cc1ccccc1O)Cc1ccccc1O	105	98.8	108 (inactive)	90.1 (inactive)
C=CC1(C)CCC2C(=CCC3C(C)(C(=O)O)CCCC23C)C1 (stereo not drawn) [(4alpha,13alpha)-pimara-7,15-dien-18-oic acid]	102	101	99 (inactive)	86.6 (inactive)
